aSyn rescue = rescues yeast growth from alpha-synuclein toxicity; Yeast expressing alpha-synuclein, growth rescue, BacTiter-Glo, 24 h; Potency, µM (doses to about 46.1 µM), for inactives: at the highest dose growth rescue (activation), usual class: activators; 0.14% of 370,000 active; AID 652106; note: % of control where 0% means no effect; nearly all actives have a fitted effect of over 65% in size
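Screening used galactose-induced yeast with toxic alpha-synuclein levels, exposed to compound for 24 hr at 30 deg C. Cell growth, read with BacTiter-Glo luminescence, gave the measured signal.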
Mito fusion yeast = inhibitors of mitochondrial division or activators of mitochondrial fusion. Potency, µM (doses to about 46.1 µM), for inactives: at the highest dose growth rescue (activation), usual class: activators. 0.23% of 320,000 active. S. cerevisiae fusion-defective mutant growth rescue, CellTiterGlo 48 h; note: % of control where 0% means no effect; nearly all actives have a fitted effect of over 45% in size
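Growth-rescue viability read-out: after 48 h at the non-permissive 37C in glycerol/ethanol YPEG, yeast mitochondrial fusion mutants are measured by CellTiterGlo luminescence; compounds (23 nl pinned per well) restoring growth score as division inhibitors or fusion activators.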
FUS suppressor = rescues growth of FUS-expressing yeast; 0.24% of 390,000 active; Potency, µM (top dose mostly 76.6 µM), hits mostly activators; AID 1347120; S. cerevisiae FUS-expressing, growth rescue, OD600, 24 h;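 note: plate controls were DMSO vehicle for no effect and reference control for full effect; nearly all actives have a fitted effect of over 55% in size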
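Absorbance at 600 nm, taken 24hr after compound addition, measured rescue of FUS-yeast growth at 30C. Induction used 2% galactose with seeding at OD 0.005. Controls: CP55940 from 92uM final, DMSO only.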
TDP-43 yeast inh = rescues yeast growth from TDP-43 toxicity | 1.8% of 410,000 active | AID 652104 | TDP-43 expressing yeast growth rescue, BacTiter-Glo, 24 h | Potency, µM (highest dose often 46.1 µM), without a hit: at the highest dose growth rescue (activation), usual class: activators; note: % of control where 0% means no effect; nearly all actives have a fitted effect of over 50% in size
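Yeast cells expressing TDP-43 under galactose induction are exposed to compounds for 24 hr at 30 deg C. BacTiter-Glo luminescence measures growth, so protective compounds score as activators.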
Abeta rescue = compounds reversing amyloid beta toxicity in yeast; yeast expressing A-beta42, growth rescue, OD600, 48 h; response scale: 0% DMSO, 100% iron-clioquinol control; Potency, µM (doses to about 46.1 µM), actives largely listed as activators; 0.063% of 410,000 active; AID 1347071; note: nearly all actives have a fitted effect of over 55% in size
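Yeast growth medium received pinned compounds, then yeast cells expressing toxic A-beta were added; plates incubated at 30 C for 48 hr. Growth read as absorbance at 600 nm, normalized to DMSO and equimolar FeCl3 plus clioquinol controls.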
Starred values were filed as active, the others as inactive; i = inactive; ? = inconclusive; nt = no result shown. Only some compounds are listed: those with a hit (about 2.2% of all), similar ones and a draw of the others. Calls come from the whole dose curve; as a rule, active = well fitted curve in the direction sought with a large enough effect; inconclusive = small, poorly fitted or top-dose-only effect, or another doubt; inactive = no such curve, though single readings can be large; an effect the other way counts as inactive or inconclusive. Potency is the fitted concentration of half-maximal effect.

SMILES	aSyn rescue	Mito fusion yeast	FUS suppressor	TDP-43 yeast inh	Abeta rescue
Nc1nc(CN2CCCCCC2)nc(Nc2ccccc2)n1	0%	3%	i	0%	i
Cc1ccc(-c2csc3ncnc(Sc4nnnn4C4CC4)c23)cc1	0%	nt	nt	nt	nt
COC(=O)C1(C)CN(S(=O)(=O)c2ccc(C)cc2)c2cc(OC)ccc2C1=O (stereo not given)	12%	14µM*	nt	-10%	i
CCSC(=O)N1CCN(/[N+]([O-])=N/Oc2ccc([N+](=O)[O-])cc2[N+](=O)[O-])CC1	-60%	nt	nt	nt	nt
Cc1cccc(NC(=O)c2ccc(COc3ccccc3)o2)n1	-6%	3%	i	?	i
COc1ccc([C@H]2/C=C\CN(C(=O)c3ccc(C)cc3)[C@@H](C)C(=O)N2Cc2ccc(F)cc2)cc1	1%	nt	i	8%	i
CCOC(=O)c1cc(-c2ccccc2C)n(CC2CC(c3cccc([N+](=O)[O-])c3)=NO2)n1 (stereo not given)	7%	?	i	20µM*	i
COc1ccc(-c2cc(OC(=O)c3ccccc3C)c3c(C)oc(C)c3c(=O)c2)cc1	nt	nt	i	25%	i
C/C=C/C1=CC(=O)C[C@H](c2ccc(Cl)cc2)C1	4%	6%	i	13µM*	i
CC(=O)N1N=C(c2ccc(Cl)cc2)CC1c1ccc([N+](=O)[O-])cc1 (stereo not given)	-1%	-1%	i	-5%	i
COc1ccc(NC(=O)c2cn(-c3ccccc3)nc2-c2cc3ccccc3o2)cc1	6%	2%	i	4%	i
COc1ccc(-c2ccc(=O)n(Cc3cccc([N+](=O)[O-])c3)n2)cc1	1%	-5%	i	18µM*	nt
COc1cc(-c2csc(N3CCC(C(N)=O)CC3)n2)cc(OC)c1OC	nt	nt	i	nt	nt
CC1CCN(c2oc(-c3ccc(OCc4ccccc4Cl)cc3)nc2C#N)CC1	-1%	nt	nt	nt	nt
COc1ccc(NC(=O)N(Cc2nnc3n2CCCCC3)c2ccc(OC)c(Cl)c2)cc1	18%	nt	i	10%	i
Cc1ccc(SCCNC(=O)/C=C/c2ccc([N+](=O)[O-])cc2)cc1	18%	16µM*	i	19%	i
COC(=O)c1ccc(COc2ccc(C(=O)c3ccccc3)cc2)o1	-5%	4%	i	11µM*	i
CN(Cc1ccccc1)c1ccc(C(=O)O)cc1[N+](=O)[O-]	0%	12%	i	16µM*	i
O=C(CSc1nc2ccccc2c(=O)n1-c1ccccc1)NCc1ccc2c(c1)OCO2	5%	6%	i	-8%	i
Cc1cccc2c(C(=O)N3CCN(C(=O)c4ccco4)CC3)cc(-c3cccc(Br)c3)nc12	11%	5%	i	28µM*	i
COC(=O)C1=C(C)N(Cc2ccccc2)C(=S)N[C@H]1c1cccc(F)c1	?	13%	?	11µM*	i
C#CCOc1c(Cl)cc(/C=C2/C(=O)ON=C2C)cc1OCC	5%	1%	i	18µM*	i
CC(C)(C)c1ccc(C(=O)NC(=S)NNC(=O)COc2ccccc2)cc1	?	-4%	i	13µM*	i
CSCC(=O)N1CCCC(CO)(Cc2ccccc2C)C1 (stereo not given)	-4%	22µM*	i	-16%	i
COc1cc(O)ccc1-c1nc2cc(C)ccn2c1Nc1ccccc1C	nt	nt	i	7%	i
SMILES	aSyn rescue	Mito fusion yeast	FUS suppressor	TDP-43 yeast inh	Abeta rescue
Cc1c(C)n(CCC#N)c2ccc(Cl)cc12	20%	0%	nt	13µM*	i
COc1cc(OC)c(NC(=O)NCc2ccc3c(c2)CCN3C(=O)c2ccccc2)cc1Cl	nt	nt	i	-8%	i
COc1cc(/C=C/c2nc(-c3ccccc3O)n[nH]2)cc(OC)c1OC	13%	?	nt	16µM*	i
COc1ccc(/C=C(\C#N)C(=O)NC(C)c2ccccc2)cc1O (stereo not given)	27%	3%	i	20µM*	?
COC(=O)c1ccccc1NC(=O)CSc1nc(C)c(Cl)c(C)c1C#N	nt	0%	i	-12%	i
CO/N=C(\c1nonc1N)N1CCN(c2ccc([N+](=O)[O-])cc2Cl)CC1	21%	0%	i	28%	i
COc1ccc(C(=O)Nc2cccc(-c3cn4ccsc4n3)c2)c(OC)c1	nt	nt	?	5µM*	i
O=C(Cn1c2ncccc2c(=O)n1-c1ccccc1)NCc1ccccc1	nt	nt	i	13µM*	i
O=C1C=C(c2cccc(CO)c2)C[C@@H](c2ccc3c(c2)OCO3)C1	3%	15%	i	20µM*	i
COc1cccc(C(=O)Nc2ccc(-n3nncc3-c3ccccc3)cc2)c1	nt	1%	?	35µM*	i
CC(=O)N(C(C)=O)c1ncnc2c1c(-c1ccc(Cl)cc1)nn2C(C)(C)C	-26%	-9%	i	0%	i
CCc1ccc(-n2nc(CO)c(C(=O)NCCOC)n2)cc1	nt	nt	i	30%	i
CCCSc1ncc(Cl)c(C(=O)N2CCN(c3ccc(OC)cc3)CC2)n1	nt	nt	?	?	i
O=C(N/N=C/c1cccc(F)c1)NC1CCCCC1	14%	17%	i	13µM*	i
O=[N+]([O-])c1ccc(C=NN2CCOCC2)s1	2%	nt	i	11µM*	i
Cc1c(C(=O)Nc2ccc(N3CCOCC3)cc2)oc2ccccc12	-7%	2%	i	7.9µM*	i
CC(C)NC(=O)N[C@H]1C[C@@H]2O[C@H](CO)CC[C@@H]2O[C@@H]1CCc1ccc(-c2ccccc2F)cc1	nt	nt	i	nt	nt
COc1ccccc1/C=C/c1cncc(/C=C/c2ccccc2OC)c1	29%	nt	nt	nt	nt
O=C1CCC[C@H]2C[C@H](NCc3ccco3)CC[C@]23CCCN13	nt	nt	i	nt	nt
CN(C)C(=O)c1cccc(-c2cnc3c(NC=O)cc(-c4cccc(C(F)(F)F)c4)cn23)c1	-2%	nt	28µM*	0%	i
CC[C@@H](C)C(NC(=O)OC(C)(C)C)c1cn([C@@H](Cc2cc3ccccc3[nH]2)C(=O)N2CCN(C(=O)OC(C)(C)C)CC2)nn1 (stereo not given in full)	11%	-3%	14µM*	-3%	i
CCOC(=O)Cc1ccc(NS(=O)(=O)c2ccc(SC)cc2)cc1	6%	13%	i	2%	i
CC(=O)CSc1nnc2c3ccccc3nc(C(C)(C)C)n12	2%	1%	i	14µM*	i
NC(Cc1ccc(Cl)cc1)c1csc(NC(=O)NCC2CCCCC2)n1 (stereo not given)	-43%	nt	25µM*	?	i
N/C(=N\OC(=O)c1cccc(Br)c1)c1ccccn1	-10%	7%	i	11µM*	i
SMILES	aSyn rescue	Mito fusion yeast	FUS suppressor	TDP-43 yeast inh	Abeta rescue
Cc1nn(-c2ccccc2)c2c1C1(C(=O)Nc3ccccc31)N1C(=N2)Sc2ccccc21 (stereo not given)	7%	18µM*	i	20%	i
Fc1ccc(Cn2c(-c3cccc(Br)c3)nc3ccccc32)cc1	nt	nt	i	22µM*	i
CCOc1ccc(OCc2ccc(C(=O)N(CC)CC)cc2)cc1	-11%	?	i	13µM*	i
COc1ccc(C(=O)NCC(c2ccc(N(C)C)cc2)N2CCc3ccccc32)cc1 (stereo not given)	nt	nt	i	4%	i
O=[N+]([O-])c1cc(/C=N/N2CCOCC2)cs1	3%	1%	i	?	i
CCc1ccc(N/C(SC)=C(/C#N)C(N)=O)cc1	1%	5%	i	7%	i
O=C1CC(c2ccc(Cl)c([N+](=O)[O-])c2)c2ccc3ccccc3c2N1 (stereo not given)	6%	13µM*	i	29%	i

Bioassay records (PubChem)
